Screening data from PubChem.
eIF4E-4G inh: eIF4E/eIF4G interaction inhibition in translation initiation; hit rate 0.37% among 220,000; inhibition, % at 21.7 µM; TR-FRET eIF4E-eIF4GI(517-606) binding, 2 h;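 active means inhibition above about 30%, limit read from the data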;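 further: 0% = full FRET control wells and 100% = background wells lacking eIF4GI fragment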
MLLE-PAM2 inh: inhibitors of microRNA-mediated deadenylation, human PABP1 MLLE binding; hit rate 0.36% among 360,000; AID 588489; P11940; inhibition, % at 20 µM; GST-MLLE / FITC-PAM2 fluorescence polarization; in the data active means inhibition above about 35%, passing the limit was not always enough;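 further: plate controls were DMSO wells with GST-MLLE for no effect and wells lacking GST-MLLE protein for full effect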
PABP polyA inh: blocks human PABP binding to poly(A) RNA; P11940; fluorescence polarization; inhibition, % at 35 µM; hit rate 1% among 290,000;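 further: calls also rest on retests at 20 µM and on dose response follow-up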
eIF4H FP inh: inhibitors of RNA binding by human eIF4H | Q15056 | eIF4H fluorescence polarization binding assay | inhibition, % at 35 µM | hit rate 0.94% among 290,000;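 further: calls also rest on retests at 20 µM and on dose response follow-up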
PERK inh: blocks human PERK kinase; inhibition, % at 5.6 µM; hit rate 0.17% among 220,000; AID 1416; CHO PERK-DD fusion, SEAP luminescence translation reporter;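 active means inhibition above the mean inhibition of all tested compounds plus 3 SD, set separately per screening campaign, cut at about 2.9% in these data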;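 further: PERK kinase domain activated by AP20187 dimerizer at 100 nM; 0% = DMSO with dimerizer and 100% = rapamycin at 8.4 µM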
* marks the source's active call; other numbers are inactive results; ? = inconclusive; . = no result given; + = active, no number. Compounds with a hit are over-represented: about 1.6% of the library has one in this group of screens. Unless noted, how the calls were made is not given here.

SMILES	eIF4E-4G inh	MLLE-PAM2 inh	PABP polyA inh	eIF4H FP inh	PERK inh
CCCCN(CCCC)Cc1cc(=O)oc2cc(OC)c(Cl)cc12	.	-38	.	.	.
O=C(Nc1ccc(Cl)cc1)P(=O)(O)c1ccccc1	.	8	.	.	.
CCCNC(=O)C1(C)CCN1C(=O)Cc1ccc(C(C)(C)C)cc1 (stereo not drawn)	.	-11	.	.	.
Cc1ccc(-c2cc(C(=O)OC3CCOC3=O)c3ccccc3n2)c(C)c1 (stereo not drawn)	-3	2	-17	-7	2.9*
O=C(Nc1ccccc1)c1sc(N2CCOCC2)nc1-c1ccccc1	-2	-2	75*	+	0
CC1CC(C)CN(S(=O)(=O)c2ccc(C(C)(C)C)cc2)C1 (stereo not drawn)	-5	1	80*	5	2
O=C(NC(=S)Nc1ccc(S(=O)(=O)N2CCCC2)cc1)C1CC1	-1	14	63*	-8	2
CCCCC1(C)NC(=O)N(CC(=O)Nc2ccc(Cl)cc2C)C1=O (stereo not drawn)	.	-4	.	.	.
Cc1ccc2c(c1)sc[n+]2Cc1ccccc1	1	38*	-3	-1	-1
O=C(NC1CCC(O)CC1)c1cc(-c2ccco2)nc2ccccc12 (stereo not drawn)	40*	10	4.8*	85*	1
N#Cc1ccc(CC(=O)c2ccccc2)[nH]c1=O	.	9	.	.	.
Cc1ccc(NS(=O)(=O)c2ccc3c(c2)CC(=O)N3)cc1F	.	7	.	.	.
CCOC(=O)c1ccc(N=c2sc(C(=O)OC)cc(=O)n2C2CC2)cc1	-3	7	.	.	3.1*
COc1cc(C2C3=C(Nc4nc(N)[nH]c(=O)c42)c2ccccc2C3=O)ccc1O (stereo not drawn)	1	15	73*	93*	1
O=C1CCCCC1Oc1ccc2ccc(=O)oc2c1 (stereo not drawn)	.	-6	5	-2	.
Cc1cnc(CNC(=O)CC2C(=O)NCCN2Cc2ccccc2F)cn1 (stereo not drawn)	.	15	39	53	.
Cc1cc(C)nc(SCC(=O)c2cc3ccccc3oc2=O)n1	14	29	5	-2	1
CCC(=O)Nc1ccc(C(=O)Nc2cccnc2)cc1	-4	-12	98*	52*	1
COc1ccccc1CNC(=O)COC(=O)c1cc(-c2ccco2)nc2ccccc12	0	-12	64*	90*	-1
Fc1cccc(NC(=S)Nc2cccnc2)c1	0	42*	-7	0	1
CCCCOC(=O)c1ccc(N)cc1	2	-9	118*	+	1
Cc1cccc(C)c1NC(=O)CSc1nnc(-c2ccco2)c(-c2ccco2)n1	14	30	80*	100*	0
C=C(C)C(=O)Nc1cccc(C2=NOC3(C2)C[C@@H](C(N)=O)N(C(=O)CCCCC)C3)c1 (stereo partly drawn)	9	.	70*	81*	.
COc1ccc(CCNC(=O)C(=O)NCC2OCCN2S(=O)(=O)c2cc(F)ccc2F)cc1 (stereo not drawn)	.	4	-1	-15	.
COc1cccc(OC)c1C(=O)N1CCN(Cc2ccncc2)CC1	1	9	-3	-24	1
SMILES	eIF4E-4G inh	MLLE-PAM2 inh	PABP polyA inh	eIF4H FP inh	PERK inh
CCCc1nc2c(C)cc(Br)cn2c1Cc1ccsc1	.	43*	.	.	.
O=C(Nc1cccc(C(F)(F)F)c1)c1cc[n+]([O-])cc1	.	-1	11	-8	.
O=C(O)CCCNc1cc(N2CCC3(CC2)OCCO3)c2noc3c2c1C(=O)c1ccccc1-3	19	.	105*	115*	-1
O=C(Nc1nccs1)c1ccc(Br)o1	0	-47	-3	-4	0
CCOC(=O)N1CCN(c2cc(NCCC(=O)O)c3c4c(onc24)-c2ccccc2C3=O)CC1	6	141	73*	86*	-1
NC(=O)N/N=C/c1sc(=O)n(-c2ccccc2)c1Cl	-3	-105	-12	10	0
O=S(=O)(O)c1cc(O)c2cc(Nc3ccccc3)ccc2c1	.	46*	.	.	.
O=C(Nc1ccccc1OC(F)F)c1cc2c(s1)CCC2	-3	1	5	84*	1
CC(=O)Oc1ccccc1/C=C/c1nc2ccccc2c(=O)o1	.	-25	0	16	.
CCC(C)[C@H](NC(=O)C1CC(=O)N(c2ccc3c(c2)OCO3)C1)C(=O)NC1CCCCC1 (stereo partly drawn)	.	49*	?	?	.
COc1ccc(OCCSCc2nnc(NC(=O)Nc3ccc(Cl)cc3)s2)cc1	5	-21	1	-3	0
